We go through 96 compounds from PubChem BioAssay AID1626 (SRMLSC, 2009).

About 2,000 (0.91%) of roughly 220,000 compounds were called active. About 2% were inconclusive and are not listed. Not all results are given here. Entries with a potency or affinity are not part of this list. Values without a mark were called inactive. Cut-off read from the data, not from the text of the source: inconclusive = inhibition above about 80% without an active follow-up result; inactive = below that; test concentration not stated here.

The assay can be described thus: M. tuberculosis H37Rv growth inhibitors, H37Rv strain (AID 1626).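 Note: bacteria incubated seven days before Alamar blue readout; 0% = bacteria only wells and 100% = bacteria with antibiotic wells.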 The settings on record: active compounds read high, concentration not given here.
As a reminder, the inhibition is the relative decrease from the control value, in per cent. Turning to `O=C(O)c1cccnc1Br`, the inhibition was 1.4%.

Take `Cc1ccc(/C=N/OC(=O)c2nn(C)cc2Cl)cc1`: the inhibition was 11.9%. Consider `CCC1CSC(Nc2ccc(C(=O)/C=C/c3ccc(OC)c(OC)c3)cc2)=N1` (stereo unspecified), for which the inhibition was 44.8%. As to `CCCc1cc(=O)[nH]c(SCc2ccc(F)cc2)n1`, the inhibition was -1.85%. To `COc1cccc(NC(=O)N2CCCc3ccccc32)c1` belongs 15%; to `COc1cccc2sc(N(CCCN(C)C)C(=O)c3sc4ccccc4c3Cl)nc12`, 1.6%; to `COc1cccc2sc(N(CCCN(C)C)C(=O)COc3ccc(Cl)cc3)nc12`, -2.48%.

With `Cc1cccc(C(=O)Nc2ccccc2C(=O)OCC(=O)Nc2ccc(C#N)cc2)c1`, the inhibition is 45%. To `CCNC(=O)COC(=O)CNC(=O)c1cc(Cl)cc([N+](=O)[O-])c1` belongs -10%; to `O=C(Oc1ccc(Cl)c2cccnc12)N1CCCCC1`, 4.79%; to `CN(C)C(=O)Oc1ccc(Cl)c2cccnc12`, -4.68%.

Consider `CCCC(=O)Nc1ccc(NC(=O)c2ccccc2Cl)nc1`, for which the inhibition is 7.45%. Turning to `O=C(N/N=C/C=C\c1ccc([N+](=O)[O-])cc1)c1cccnc1`, the inhibition was -15.7%. Then `O=C1/C(=C/c2ccncc2)Oc2cc(OS(=O)(=O)c3ccccc3)ccc21`, with 21.6%; and `CS(=O)(=O)Oc1ccc2c(c1)O/C(=C\c1cccnc1)C2=O`, with -6.08%; and `O=C1/C(=C/c2cccnc2)Oc2cc(OS(=O)(=O)c3ccc(Cl)cc3)ccc21`, with 13.6%. On to `Cc1ccc(S(=O)(=O)Oc2ccc3c(c2)O/C(=C\c2cccnc2)C3=O)cc1`, for which the inhibition is -0.74%. Take `Cc1ccc2[nH]cc(C(=O)CN3CCOCC3)c2c1`: the inhibition is -4.26%. Consider `COc1ccc(C2C3=C(CCCC3=O)Nc3n[nH]c(C)c32)cc1OC` (stereo unspecified), for which the inhibition was -5.11%. As for `CCOC(=O)CSc1nnc(CNc2cccc(Cl)c2)n1-c1ccccc1`, the inhibition was 5.48%. Consider `N#Cc1nc(-c2ccc(OCc3ccccc3)cc2)oc1NCCCn1ccnc1`, for which the inhibition was 4.85%.

Turning to `N#Cc1nc(-c2ccc(OCc3ccc(Cl)cc3)cc2)oc1NCCCn1ccnc1`, the inhibition is -1.04%. Take `Cc1cccc(C)c1Nc1nnc(SCc2cn3cccc(C)c3n2)s1`: the inhibition is -7.42%.

`COc1ccc(-c2cc(=Nc3ccc(C)cc3)c3ccccc3o2)cc1`: the inhibition is 12.8%. Consider `COc1ccc(-c2cc(=Nc3ccccc3)c3cc(C)ccc3o2)cc1`, for which the inhibition is 17.7%.

Take `O=C(CNC(=O)c1ccco1)Nc1ccc(S(=O)(=O)N2CCCC2)cc1`: the inhibition was -5.82%. With `Cc1ccc2nc(N(CCCN(C)C)C(=O)CCc3ccccc3)sc2c1`, the inhibition is 9.45%. To `CN(C)CCCN(C(=O)CCc1ccccc1)c1nc2ccc(F)cc2s1` belongs 7.03%; to `O=C1NC(c2ccccc2)=NC1(NS(=O)(=O)c1ccc(Cl)cc1)C(F)(F)F` (stereo unspecified), 7.08%. Turning to `O=C(c1cccs1)c1coc2ccc(O)cc12`, the inhibition was 51%. `O=C(c1ccc(Cl)cc1)c1coc2ccc(O)cc12`: the inhibition was -6.06%.

As to `O=C(c1coc2ccc(O)c(CN3CCOCC3)c12)C1CC1`, the inhibition was 4.13%. `COc1ccc(OC)c(C(=O)c2coc3ccc(O)cc23)c1`: the inhibition is -1.33%. Then `CN1CC(=O)N(CC(=O)Nc2ccc(F)cc2)c2ccccc2C1=O`, with -5.02%; and `COc1ccc(C(=O)Nn2c(CCC(=O)O)ccc2-c2ccc(C)cc2)cc1OC`, with -3.08%; and `Cc1cccc(N2CCN(C(=O)N3CCOCC3)CC2)c1C`, with -3.5%.

Consider `Cc1nn(C)c(C(=O)NNC(=S)NC2CCCCC2)c1Br`, for which the inhibition is 10.2%. On to `Cc1ccc(NC(=O)COC(=O)CCNS(=O)(=O)c2ccc(C)c(C)c2)cc1`, for which the inhibition was -0.05%. For `CCCOc1cc(N(CC)CC)ccc1/C=C(/C#N)c1nc2ccc(C)cc2[nH]1`, the inhibition was 61.6%. Take `CCN(CC)c1ccc(/C=C(/C#N)c2nc3ccc(C)cc3[nH]2)c(OC(C)C)c1`: the inhibition was 16.2%. With `FC(F)(F)c1ccc(CN2C[C@@H]3C(c4ccccc4)C4(c5cccnc5)CC3(C4)[C@H]2c2ccccc2)cc1` (stereo partly specified), the inhibition is 20.3%. Consider `COc1ccccc1S(=O)(=O)CC(O)COc1ccc(C#N)cc1` (stereo unspecified), for which the inhibition was -1.05%. With `Cc1nccn1CC(=O)N/N=C/c1c[nH]c2ccccc12`, the inhibition was 3.79%.

In the case of `COC(=O)c1ccc(OC(=O)CCN2c3ccccc3Sc3ccccc32)cc1`, the inhibition was 1.13%. For the compound `O=C(CCN1c2ccccc2Sc2ccccc21)Oc1ccccc1`, the inhibition is 22.8%. In the case of `CSCCC(NC(=O)c1ccccc1)c1nc(-c2ccccc2)no1` (stereo unspecified), the inhibition was 2.56%. In the case of `CCOc1cc(Br)ccc1S(=O)(=O)N1CCC(C(N)=O)CC1`, the inhibition is -1.13%.

For the compound `Cc1cccc(N=Nc2c(C)c(C#N)c(O)[nH]c2=O)c1`, the inhibition is -1.05%. Turning to `CCOC(=O)c1ccc(N=Nc2c(C)c(C#N)c(O)[nH]c2=O)cc1`, the inhibition was 86.6%. Turning to `Cc1ccc(C)c2[nH]c(=O)c(CN(CC3CCCO3)C(=S)NCc3ccco3)cc12` (stereo unspecified), the inhibition was 1.36%. For `c1ccc(COc2ccc(CNn3cnnc3)cc2)cc1`, the inhibition was -2.39%. Turning to `COc1cccc(-c2nc(Oc3cccc(C)c3C)c3ccccc3n2)c1O`, the inhibition is -7.68%. Take `Cc1nc(SCC(=O)NCc2ccccc2)c2oc3ccccc3c2n1`: the inhibition was -1.12%. With `CCOC(=O)N1C2=NC(C(=O)OC)=C(C(=O)OC)[C@@H]3N(Cc4ccccc4)c4ccccc4[C@]23C[C@H]1C(=O)OC`, the inhibition was -6.13%.

As to `O=C(c1cn(-c2ccc(Cl)c(Cl)c2)nn1)C1CC1`, the inhibition is 12.8%. Consider `CN1CCN(c2ccc(C(=O)c3ccc(F)cc3)cc2)CC1`, for which the inhibition was 1.19%. In the case of `Cc1ccc(-n2cnnn2)cc1Cl`, the inhibition was -4.47%. Take `Cc1ccc(C(=O)c2cn(-c3ccc(F)c(Cl)c3)nn2)cc1`: the inhibition is 0.59%. To `Cc1c(-n2c(O)c(C3=c4ccccc4=NC3=O)sc2=O)c(=O)n(-c2ccccc2)n1C` belongs 1.59%; to `N/C(=N\OC(=O)c1cc(Cl)ccc1Cl)c1ccncc1`, -3.7%. Take `CS(=O)(=O)N(Cc1ccc(Cl)cc1)c1ccc(C(=O)N/N=C/c2cc3ccccc3nc2Cl)cc1`: the inhibition is -6.17%. Take `Cc1ccc(-n2nnnc2SCC(=O)Nc2sccc2C#N)cc1`: the inhibition was 0.42%. Regarding `O=C(CN1C(=O)CCC1=O)NCC12CC3CC(CC(C3)C1)C2`, the inhibition is 0.8%.

Regarding `Cc1ccc(N/C=C(\C#N)c2ccc(OCCCF)cc2)cc1`, the inhibition was 7.98%.

In the case of `O=C(NCc1ccc2c(c1)OCO2)c1cnc2ccccn2c1=O`, the inhibition is -8.83%. `COc1ccc(NC(=O)c2c(Cl)nc3ccccn23)cc1`: the inhibition is -0.46%. With `Cc1nc2ccccn2c1C(=O)NCc1cccnc1`, the inhibition was -10.5%. Turning to `CCC(CC)NC(=O)c1cc2c(C)nn(Cc3ccccc3Cl)c2s1`, the inhibition was -6.17%. Take `Cc1nn(Cc2ccccc2Cl)c2sc(C(=O)NC(C)(C)C)cc12`: the inhibition is 7.48%. Then `Cc1nc2ccccn2c1C(=O)N/N=C/c1ccc2c(c1)OCO2`, with 1.58%; and `CCNC(=O)c1c(C)nc2ccccn12`, with -9.74%; and `CC(C)(C)c1ccc(C(=O)OCCNC(=O)c2c(Cl)nc3ccccn23)cc1`, with -10.6%. On to `COCCn1c(=O)[nH]c2cc(C(=O)NCC3CCCO3)ccc2c1=O` (stereo unspecified), for which the inhibition is -10.7%. On to `COc1cc(C2NC(=O)NC(C)=C2C(C)=O)ccc1O` (stereo unspecified), for which the inhibition was 5.67%. `COC(=O)c1ccccc1NC(=O)NCc1cccnc1`: the inhibition is 2.42%. Regarding `CCCC(C)C(=O)Nc1ccc(Cl)cc1Cl` (stereo unspecified), the inhibition is -6.12%. To `Cc1ccc(NC(=O)CC(=O)NCCN2CCOCC2)cc1` belongs -6.87%; to `CC(=O)c1ccc(OC(C)C)c(CSC(=N)N)c1`, -9.08%; to `COc1ccccc1NS(=O)(=O)c1cccc(NC(=S)NCCN2CCOCC2)c1`, -2.29%. Take `Cc1ccc2nc3c(c(Nc4ccc5c(c4)OCCO5)c2c1)CCC3`: the inhibition is 59.8%. Then `c1ccc2c(Nc3ccc4c(c3)OCCO4)c3c(nc2c1)CCC3`, with 21.9%; and `N#Cc1c(SCC(N)=O)nsc1SCc1ccc(Cl)cc1`, with -0.48%; and `CSc1snc(SCC(N)=O)c1C#N`, with -4.47%.

For `C/C=C/C(=O)OCC(=O)Nc1cccc(Br)c1`, the inhibition is -3.94%. Consider `COc1ccc(NC(=O)C(C)Sc2nnc3c4c(nc(-c5ccc(OC)cc5)n23)CC(C)(C)OC4)cc1` (stereo unspecified), for which the inhibition was 4.37%. To `CC(C)CNC(=S)N1CCN(Cc2ccc3c(c2)OCO3)CC1` belongs -8.68%.

`Cc1ccc(NC(=O)c2cc3c(s2)CCCC3)cc1`: the inhibition is -5.85%.

In the case of `COc1ccc(NC(=O)c2cc3ccccc3o2)cc1`, the inhibition is 8.56%. To `COc1ccccc1NC(=O)c1ccc(NC(=O)c2cc3c(s2)CCC3)cc1` belongs 0.63%; to `CCC1C(=O)N=C(SCC(=O)Nc2ccccc2)NC1=O` (stereo unspecified), -8%; to `CCC(=O)Nc1ccc(NC(=O)c2cc3ccccc3o2)cc1`, 8.98%. Then `CCOC(=O)c1ccc(NC(=O)Nc2ccc(F)cc2)cc1`, with -14.9%; and `CCC1C(=O)N=C(SCC(=O)Nc2ccc(C(=O)OC)cc2)NC1=O` (stereo unspecified), with 8.73%; and `CCOC(=O)c1ccc(NC(=O)CNC(=O)c2ccccc2)cc1`, with 0.26%. For `COc1cccc(/C=N/NC(=O)CN(CCc2ccccc2)S(=O)(=O)c2ccc(NC(C)=O)cc2)c1`, the inhibition is 0.86%. Take `COc1ccc(/C=N/NC(=O)c2cccnc2)cc1CN1CCc2cc(OC)c(OC)cc2C1C` (stereo unspecified): the inhibition is 1.27%.
